The record followed here is ChEMBL document CHEMBL1201862, “PubChem BioAssay data set” (2004).

Screen size: about 53,000 sequences; about 5,500 (10%) were called active. No stated cut-off is given here; in the data, active = GI50 up to about 1.1 µM and inactive = higher. Only a selection was taken, and actives are over-represented in it overall. Entries with a potency or affinity are not part of this list.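 Results reflect a 48-hour exposure of cells in 96-well plates to compound at five concentrations. The concentration for 50% growth inhibition is given as GI50.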

In the experiment the test system is HL-60. Briefly: NCI tumour cell line growth inhibition, 48 h.
In turn, “ACRIFLAVINE HYDROCHLORIDE, CHEMBL5219995” came in with a GI50 of 0.333 µM.

In the case of “[Bis(aminomethyl)ethylmethylsilane]tetrachloroplatinum(IV), CHEMBL2146192”, the GI50 is 0.156 µM.

“cis-Bis[[(trimethylsilyl)methyl]amino]tetrachloroplatinum(IV), CHEMBL2146191” yielded a GI50 of 1.76 µM.

Substance “[Bis(aminomethyl)tetramethylenesilane]tetrachloropaltinum(IV), CHEMBL2146189” came in with a GI50 of 0.115 µM.

For “[Bis(aminomethyl)dimethylsilane]tetrachloroplatinum(IV), CHEMBL2146190”, the GI50 was 0.248 µM.

For the substance CISPLATIN, CHEMBL11359, the GI50 was found to be 0.542 µM.

Turning to “[Bis(aminomethyl)pentamethylenesilane]tetrachloropaltinum(IV), CHEMBL2146204”, the GI50 was found to be 0.0566 µM.

“mu-(1,7-nanodiamine-N,N')bis-(cis-aminedichloroplatimum (II)), CHEMBL2146215” showed a GI50 of 1.64 µM.

On to “[Bis(aminomethyl)tetramethylenesilane]dichloropaltinum(II), CHEMBL2146205”, for which the GI50 turned out to be 1.57 µM.

In turn, “[Bis(aminomethyl)diethylsilane]tetrachloroplatinum(IV), CHEMBL2146203” displayed a GI50 of 0.0912 µM.

In turn, “[Bis(aminomethyl)dimethylsilane]dichloroplatinum (II), CHEMBL2146201” had a GI50 of 1.3 µM.

“[Bis(aminomethyl)pentamethylenesilane]dichloropaltinum(II), CHEMBL2146202” came in with a GI50 of 0.0513 µM.
